Data: PubChem BioAssay AID2014 (Sanford-Burnham Center for Chemical Genomics, 2009)
Out of some 290,000 compounds screened, about 3,000 (1%) were called active. The rule behind the calls is not given here. Shown is part of a subset that was picked to be rich in actives.

Biological target: Polyadenylate-binding protein 1 (Homo sapiens) (UniProt P11940)
Test: PABP poly(A) RNA binding inhibitors, primary screen, biochemical, fluorescence polarization, uHTS (AID 2014);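 note: calls also rest on retests at 20 µM and on dose response follow-up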
Settings: stronger effect = higher value

Chain of Polyadenylate-binding protein 1 (Homo sapiens) (P11940 whole entry, looked up): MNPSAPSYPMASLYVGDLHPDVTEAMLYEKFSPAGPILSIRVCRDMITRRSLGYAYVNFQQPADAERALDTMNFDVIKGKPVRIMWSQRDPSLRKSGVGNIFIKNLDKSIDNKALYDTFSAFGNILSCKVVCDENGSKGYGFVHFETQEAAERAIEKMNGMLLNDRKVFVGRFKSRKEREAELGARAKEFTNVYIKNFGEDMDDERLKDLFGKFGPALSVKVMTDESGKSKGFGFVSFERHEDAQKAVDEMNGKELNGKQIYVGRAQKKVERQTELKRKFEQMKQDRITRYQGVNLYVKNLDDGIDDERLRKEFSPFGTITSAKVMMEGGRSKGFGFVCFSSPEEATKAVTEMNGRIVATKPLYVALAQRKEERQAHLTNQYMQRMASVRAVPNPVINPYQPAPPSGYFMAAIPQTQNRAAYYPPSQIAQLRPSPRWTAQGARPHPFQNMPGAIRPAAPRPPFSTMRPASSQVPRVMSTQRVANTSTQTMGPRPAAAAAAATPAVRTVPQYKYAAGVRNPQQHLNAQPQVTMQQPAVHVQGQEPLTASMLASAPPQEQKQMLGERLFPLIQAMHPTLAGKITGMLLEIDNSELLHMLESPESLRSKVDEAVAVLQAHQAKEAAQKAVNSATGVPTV

Row | SMILES | inhibition (at 35 µM) | inhibition (confirmation repeats, at 20 µM) [%]
1 | Cc1cc(C)c2nc(NC(=O)C3CCCO3)sc2c1 (configuration not stated) | -13.4% (inactive) | 
2 | COc1cccc(NC(=O)N2CCC(NC(=O)C(Cc3cccc(C)c3)NC(C)=O)CC2)c1 (configuration not stated) | 2.7% (inactive) | 
3 | O=C(NNS(=O)(=O)c1ccccc1)c1cnn(-c2ccc(Cl)cc2)c1C(F)(F)F | 11.5% (active) | 102
4 | COc1cc2c(cc1O)[C@H](Cc1ccc(Oc3cc(C[C@@H]4NCCc5cc(OC)c(O)cc54)ccc3O)cc1)NCC2 | 0.1% (active) | 91.3
5 | O=C(NCCCc1ccccc1)C(=O)NCC1OCCN1S(=O)(=O)c1ccccc1 (configuration not stated) | 10.1% (inactive) | 
6 | COc1cccc(/C=C2\Sc3ccc(C(=O)NCC4CCCO4)cc3N(C)C2=O)c1 (configuration not stated) | 8.6% (inactive) | 
7 | Cc1cc(C)n(Cc2cnc(N3CCOCC3)s2)n1 | 55% (active) | 89.9
8 | O=C(c1cc(-c2ccc(O)cc2)on1)N1CCOCC1 | 2.9% (inactive) | 
9 | COc1ccc(C)cc1-n1nnnc1SCC(=O)c1cc(C)n(Cc2ccco2)c1C | 51.1% (active) | 
10 | CC(C)(C)OC(=O)NNc1c2ccccc2nc2ccccc12 | -1.9% (inactive) | 
11 | CCN(C(=O)CSc1nnc(-c2ccncc2)o1)c1ccccc1 | -2.5% (inactive) | 
12 | O=C(NC(Cc1ccc(O)cc1)C(=O)O)/C(=C/c1ccccc1)NC(=O)c1ccccc1 (configuration not stated) | 2.8% (inactive) | 
13 | CCOC(=O)N1CCC(N2Cc3cccc(C(=O)Nc4c(C)cccc4CC)c3C2=O)CC1 | -4.1% (inactive) | 
14 | COc1ccc2cc(C(=O)NCC3CCCO3)[nH]c2c1 (configuration not stated) | 0.3% (inactive) | 
15 | CC1(C)Oc2ccc3ccc(=O)oc3c2/C(=N/O)C1=O | -7% (inactive) | 
16 | Cc1ccc(CCCOC(=O)C[N+]2(C)CCCC2)cc1 | 2.4% (inactive) | 
17 | CN=C1S/C(=C\c2c(OC)cc(OC)cc2OC)C(=O)N1C | 8.5% (inactive) | 
18 | CC(C)c1ccccc1OCC(O)CN(CC(O)COc1cccc2ccccc12)C(C)C (configuration not stated) | 5.7% (inactive) | 
19 | COc1ccc(-c2csc(Nc3ccc(O)cc3)n2)cc1 | 6.1% (inactive) | 
20 | COc1cccc(S(=O)(=O)NCc2ccc(C(=O)NCc3ccccn3)cc2)c1 | 1.8% (inactive) | 
21 | Cc1cccc(C)c1NC(=O)CSc1nc2c([nH]1)c(=O)n(C)c(=O)n2C | 1% (inactive) | 
22 | CNC(=O)CN1C(=O)NC(c2ccccc2)(c2ccccc2)C1=O | -6.2% (inactive) | 
23 | O=C(O)CCCN1C(=O)c2ccccc2Sc2ncccc21 | 16.4% (inactive) | 

Row | SMILES | inhibition (at 35 µM) | inhibition (confirmation repeats, at 20 µM) [%]
24 | Cc1ccc(S(=O)(=O)N2CC(C)N(S(C)(=O)=O)C2)cc1 (configuration not stated) | 2% (inactive) | 
25 | NC(=O)c1c(NC(=O)CSc2nc(N)cc(=O)[nH]2)sc2c1CCCC2 | 9.6% (inactive) | 
26 | O=c1ccc2cc(S(=O)(=O)Nc3ccccc3F)ccc2o1 | -1.5% (inactive) | 
27 | CCOc1ccccc1/C=c1\sc2nc(-c3ccco3)nn2c1=O | 53% (active) | 
28 | Cc1cc2c(=O)n(CC(=O)NCC(=O)Nc3ccc(C(C)C)cc3)cnc2s1 | 9.1% (inactive) | 
29 | CCCCC(=O)Nc1ccc2c(c1)OCCO2 | -6.8% (inactive) | 
30 | CCN(CC(=O)NCc1ccco1)S(=O)(=O)c1ccc(F)cc1 | -5.2% (inactive) | 
31 | O=C(O)c1cc(S(=O)(=O)N(Cc2ccccc2)c2cccc(C(F)(F)F)c2)ccc1Cl | 7.3% (inactive) | 
32 | NC(=O)c1sc2nc3c(c(-c4ccccc4)c2c1N)CCC3 | -3.5% (inactive) | 
33 | CCOC(=O)c1ccc(NC(=O)c2ccc(NC(=O)C3CCCO3)cc2)cc1 (configuration not stated) | -0.4% (inactive) | 
34 | CCCS(=O)(=O)N1CCN=C1SCc1cccc(F)c1 | -1.7% (inactive) | 
35 | CCCSc1nc(NCc2ccco2)c2c3c(sc2n1)COC(C)(CC)C3 (configuration not stated) | 9.5% (inactive) | 
36 | COc1ccc(C(=O)Nc2ccc(C3(C#N)CCCC3)cc2)cc1OC | -5.5% (inactive) | 
37 | CCOC(=O)C1(Cc2cccc(OC)c2)CCCN(C(=O)CCSC)C1 (configuration not stated) | 15.2% (inactive) | 
38 | NC(=O)COc1ccccc1C(=O)NC12CC3CC(CC(C3)C1)C2 | -0.3% (inactive) | 
39 | COc1ccc(Cl)cc1NC(=O)CCS(=O)(=O)c1ccc(Br)cc1 | 54.8% (active) | 
40 | COc1ccc(NS(=O)(=O)c2cc(NC(=O)/C=C/c3cc(OC)c(OC)c(OC)c3)ccc2N2CCCCC2)cc1 | -9.8% (inactive) | 
41 | O=C(Nc1cccnc1Cl)c1cc(-c2ccccc2O)on1 | -6.2% (inactive) | 
42 | CN(C(=O)CN1C(=O)S/C(=C\c2ccccc2F)C1=O)C1CCS(=O)(=O)C1 (configuration not stated) | 11.1% (inactive) | 
43 | CC(NC(=O)COc1cccnc1[N+](=O)[O-])c1ccc(Cl)cc1Cl (configuration not stated) | 0.4% (inactive) | 
44 | O=C(COC(=O)CCC(=O)c1cccs1)NCc1ccco1 | 35.9% (inactive) | 32.9
45 | O=C(c1ccco1)N1CCN(Cc2cccc(C(F)(F)F)c2)CC1 | 6.5% (inactive) | 
46 | O=C(NCc1ccccc1)C1CCN(C(=O)Cc2ccccc2)CC1 | 0% (inactive) | 

Row | SMILES | inhibition (at 35 µM) | inhibition (confirmation repeats, at 20 µM) [%]
47 | N#CC1=C(N)N(c2ccc(F)cc2)C(=O)C1 | 97.6% (active) | 
48 | COc1cccc(C2Nc3cccc4cccc(c34)N2)c1 | 25.6% (active) | 72.2
49 | C[n+]1ccc(C(=O)NCc2ccccc2)cc1 | 64.2% (active) | 92.7
50 | Cc1cc(/C=C2\SC(=O)N(C)C2=O)c(C)n1-c1cccc(C(=O)O)c1 | 67.4% (active) | 
51 | Cc1cccc2c1cnn2C(=O)CCC(=O)NC1CCCCC1 | -10.3% (inactive) | 
52 | COc1ccccc1NC(=O)CSc1nnc(C)n1CC1CCCO1 (configuration not stated) | 9.2% (inactive) | 
53 | COc1ccccc1/C=C/C(=O)NC1CC2CCC1C2 (configuration not stated) | 13.8% (inactive) | 
54 | CC1(C(=O)N/N=C/c2cc3c(cc2Br)OCO3)CC1(Br)Br (configuration not stated) | -5.1% (inactive) | 
55 | CN1/C(=c2/s/c(=C3/C(=O)N(c4ccccc4)NC3=Nc3ccccc3)n(C)c2=O)C(C)(C)c2ccccc21 | 79.2% (active) | 
56 | CC(C)=N/N=C1/NC(=O)C(Cc2ccccc2)S1 (configuration not stated) | 4.2% (inactive) | 
57 | CN1CCc2nc(SC(C(=O)O)c3ccccc3)c(C#N)c(-c3cccs3)c2C1 (configuration not stated) | 68.1% (active) | 
58 | O=C(CCN1C(=O)[C@H]2CC=CC[C@H]2C1=O)NCc1nc(-c2ccccc2)no1 | 15.4% (inactive) | 
59 | O=C1CCCC(O)=C1N=Nc1ccc(S(=O)(=O)N2CCOCC2)cc1 | 14.4% (inactive) | 
60 | CCOC(=O)c1sc2nc(CSc3ccccc3)[nH]c(=O)c2c1C | 9.6% (inactive) | 
61 | Clc1ccccc1CSc1nnc(-c2ccco2)c(-c2ccco2)n1 | 82.6% (active) | 87.4
62 | C=CCNc1nnc(SCC(=O)N2CCCCC2)c2ccccc12 | 116% (active) | 56.4
63 | COc1ccc(C(CNC(=O)COc2ccc([N+](=O)[O-])cc2)N2CCCCC2)cc1 (configuration not stated) | 1% (inactive) | 
64 | O=C(c1ccc(Br)o1)N(c1ccccn1)C1CCCCC1 | -4.7% (active) | 75.2
65 | Cc1c(C)c(C)c2[nH]c(=S)[nH]c2c1C | 9.8% (inactive) | 
66 | Cc1ccc(-n2ncc3c2CCCC3NC(=O)c2cnccn2)cc1C (configuration not stated) | 5.7% (inactive) | 
67 | O=C(CCC1CCN(C(=O)c2cccc(Cl)c2F)CC1)Nc1ccccc1 | -10.6% (inactive) | 
68 | Cc1cc(/C=C2/C(=N)N3C(=NC2=O)SN=C3S(C)(=O)=O)c(C)n1-c1ccccc1 | -5.5% (inactive) | 11.8
69 | Cc1cc(/C=C2/SC(=O)N(CC(=O)N3CCCC3)C2=O)c(C)n1C | 19.7% (inactive) | 

Row | SMILES | inhibition (at 35 µM) | inhibition (confirmation repeats, at 20 µM) [%]
70 | O=C(CN(c1ccc2c(c1)OCCO2)S(=O)(=O)c1ccccc1)Nc1ccc2c(c1)OCO2 | -3.5% (inactive) | 
71 | Fc1ccccc1N=C1Nc2cccc3cccc1c23 | -10.8% (inactive) | 
72 | O=C(N/N=C/c1ccc([N+](=O)[O-])o1)c1cccc(S(=O)(=O)N2CCOCC2)c1 | -5% (inactive) | 12.9
73 | CN(C(=O)COC(=O)c1nc(Cl)ccc1Cl)C1CCS(=O)(=O)C1 (configuration not stated) | 1.3% (inactive) | 
74 | Cc1nc(N2CCOCC2)sc1C(=O)NN | 18.5% (inactive) | 
75 | O=c1ccn(Cc2ccccc2Cl)cc1 | 7.8% (inactive) | 
76 | CNc1nc(-c2ccccc2)cc(-c2ccccc2)n1 | 4.7% (inactive) | 
77 | Cc1cnc(C)c(N2CCN(C(=O)C3CCC(=O)N(CCc4cccc(F)c4)C3)CC2)n1 (configuration not stated) | 4.1% (inactive) | 
78 | CCOc1cccc(=O)c2c(C)n(CC3CCCO3)c(C)c12 (configuration not stated) | 92.6% (active) | 
79 | Cc1cccc(NS(=O)(=O)c2cc(Cl)ccc2Cl)n1 | -4.9% (inactive) | 
80 | CC(C)(C)NC(=O)CSc1nnc(NC(=O)CCc2ccccc2)s1 | -1.7% (inactive) | 
81 | COc1ccccc1NC(=O)C1CCN(C(=O)c2ccc(C(C)(C)C)cc2)CC1 | 10.3% (inactive) | 
82 | CCOC(=O)C1=C(CCc2ccccc2)NC(=O)NC1c1ccc2ccccc2c1 (configuration not stated) | -1% (inactive) | 
83 | O=C(NCc1ccco1)/C(=C/c1ccco1)NC(=O)c1ccccc1 | -4% (inactive) | 
84 | Cc1nc(-c2ccc(F)cc2)c(CC(=O)N2CCN(S(=O)(=O)c3ccc(F)cc3)CC2)s1 | 6.2% (inactive) | 
85 | Nc1ccc(C(=O)NCc2ccccc2)cc1 | 3.4% (inactive) | 
86 | CN1/C(=C\C=C2\N=C(c3ccc(F)cc3)OC2=O)C(C)(C)c2ccccc21 | 120% (active) | 105
87 | O=C(/C=C/c1ccco1)NC(=S)N1CCCCC1 | 1.1% (inactive) | 
88 | CN(C(=O)c1ccno1)c1nnc(-c2cccnc2)s1 | 12% (inactive) | 
89 | COc1ccccc1-c1noc(CSc2nc(C)cc(=O)[nH]2)n1 | 56.6% (active) | 
90 | CC(=O)c1ccc(OC(=O)N2CCOCC2)cc1 | -1.2% (inactive) | 
